We go through 10 compounds from PubChem BioAssay (NCATS).

Several values for one entry are separate records, joined by “and”; a condition that tells them apart may be missing. Identical values can stand only once. Inconclusive results are not listed. The source holds several records for some structures; these can differ, active in one and inactive in another. Activity calls are given as the source filed them. Unless noted, calls follow the shape of the full dose curve.

In assay [1] the target is Cytochrome P450 1A2 (Homo sapiens) (UniProt P05177). Nature of the assay: p450-cyp1a2 (AID 410). Also: potency is read from the fitted curve at half-maximal effect.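 As to activity change, negative = inhibition: -100% = full effect of reference inhibitor.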 The essentials:
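Human CYP1A2 (20nM) demethylated Luciferin-ME at its Km (100uM) in 100mM KPO4. After 10 min compound preincubation, NADPH regeneration ran the reaction 60 min at room temperature. Luciferin was read by luminescence, normalized to 57 uM furafylline.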

Assay [2] in a line: NFAT Signaling Pathway (AID 444; active = well fitted curve in either direction with a large enough effect, not every such curve was filed as active;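 also: carbachol stimulus at about its EC50 of 1 µM final; % is scaled to controls: 0 for no effect and ±100 for the full control effect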). Particulars: Jurkat NFAT-bla M1, carbachol, beta-lactamase ratio, 5 h. The gist of the method:
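Read-out: CCF4 FRET ratio (460 nm/530 nm) after 1 h RT dye loading, used for %activity and AC50 from titration series. Cells: Jurkat NFAT-β-lactamase/M1 line, treated with compound plus 1 uM carbachol for 5 h, 37 °C.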

The target of assay [3] is Glucocorticoid receptor (Homo sapiens) (UniProt P04150). Nature of the assay: GR-GFP Redistribution (AID 450;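 active = compounds whose dose series gives a full or clear partial fitted curve of increased nuclear translocation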; also: potency is read from the fitted curve at half-maximal effect). Particulars: U2OS GR-GFP nuclear translocation, laser cytometry, 2 h.
Chain of Glucocorticoid receptor (Homo sapiens) (P04150 whole entry, looked up): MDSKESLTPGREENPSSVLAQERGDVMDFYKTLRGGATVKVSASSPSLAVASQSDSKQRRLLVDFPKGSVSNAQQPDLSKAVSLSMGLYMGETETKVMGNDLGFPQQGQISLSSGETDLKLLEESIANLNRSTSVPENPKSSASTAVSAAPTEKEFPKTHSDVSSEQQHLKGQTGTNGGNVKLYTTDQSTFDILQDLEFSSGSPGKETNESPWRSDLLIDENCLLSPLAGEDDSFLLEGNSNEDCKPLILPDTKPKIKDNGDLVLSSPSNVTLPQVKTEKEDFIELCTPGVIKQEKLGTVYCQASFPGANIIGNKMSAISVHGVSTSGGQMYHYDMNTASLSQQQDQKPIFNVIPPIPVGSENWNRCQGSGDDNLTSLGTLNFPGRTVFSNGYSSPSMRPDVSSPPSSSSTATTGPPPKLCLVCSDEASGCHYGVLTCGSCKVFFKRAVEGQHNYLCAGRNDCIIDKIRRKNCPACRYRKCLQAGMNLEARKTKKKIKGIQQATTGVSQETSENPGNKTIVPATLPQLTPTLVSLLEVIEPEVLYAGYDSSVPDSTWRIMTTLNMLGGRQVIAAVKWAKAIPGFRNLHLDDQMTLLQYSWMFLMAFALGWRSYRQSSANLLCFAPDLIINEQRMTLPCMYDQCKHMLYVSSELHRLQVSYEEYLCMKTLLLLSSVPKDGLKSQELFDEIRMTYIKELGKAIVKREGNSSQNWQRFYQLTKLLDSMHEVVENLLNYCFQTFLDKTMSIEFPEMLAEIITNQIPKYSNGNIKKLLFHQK
Assay [4] has the same target. The experiment in a line: GR-EFC Redistribution (AID 451). Also: potency is read from the fitted curve at half-maximal effect. Particulars: CHO-K1 GR-EFC translocation, beta-gal luminescence, 2 h. The essentials:
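Translocation of GR-ED fusion to nuclear EA restores b-gal, read by luminescence after 1 h room-temperature detection. Engineered CHO-K1 biosensor cells, 1,000/well, exposed 2 h at 37 C to titrations up to 46 uM final.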

Assay [5] concerns the target 3',5'-cyclic-AMP phosphodiesterase 4B (Homo sapiens) (UniProt Q07343). Nature of the assay: qHTS Assay for Inhibitors of PDE-IV (AID 607; active = well fitted activation curve with a large enough effect in the main read-out, with a control signal flat, not every such curve was filed as active; also: % of control where 0% means no effect). The essentials:
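Live HEK293 cells with a modified cyclic nucleotide-gated (CNG) channel report intracellular cAMP via membrane-potential dye fluorescence (ex 535/em 590 nm). Endogenous PDE-IV was targeted. Compounds were tested at up to 22.9 uM final; RO 20-1724 100 uM served as control.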

The nature of assay [6]: Stat Signaling Pathway (AID 446; active = well fitted curve in either direction with a large enough effect, not every such curve was filed as active;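 also: ME-180 cervical cancer cells given 40 pM IL-6 alongside compound; SIE-controlled beta-lactamase reporter measured as 460/530 nm FRET emission ratio; % is scaled to controls: 0 for no effect and ±100 for the full control effect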). Particulars: ME-180 (cervical carcinoma) SIE beta-lactamase reporter, IL-6 stimulated, 5 h. The essentials: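 IL-6/STAT signaling read in ME-180 cells via an SIE beta-lactamase reporter. Stimulus was 40 pM IL-6 (its AC50) for 5 hrs, so both activation and inhibition register.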
Assay [7] concerns the target Mitogen-activated protein kinase 10 (Mus musculus) (UniProt Q61831). Nature of the assay: JNK3 AlphaScreen Assay (AID 530; active = well fitted curve in either direction with a large enough effect, not every such curve was filed as active;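 also: kinase came from lysate of stimulated human HepG2 cells; signal reports phosphorylation of biotinylated GST-cJun 1-79 at Ser73 with 10 µM ATP; % is scaled to controls: 0 for no effect and ±100 for the full control effect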). The gist of the method: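 Room-temperature AlphaScreen kinase assay; pre-activated HepG2 lysate as JNK3 source, biotin-GST-cJun(1-79) substrate, 10 uM ATP, compound 15 min preincubation.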
Assay [8] can be described thus: Cell Viability - BJ (AID 421).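 Also: potency is read from the fitted curve at half-maximal effect; cells exposed to compound for 40 hours at 37 °C before readout.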 As to conditions: BJ fibroblast viability, qHTS. The essentials:
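Quantitative HTS: ATP depletion in BJ cells after 40 hr compound exposure in complete culture medium, detected with CellTiter-Glo; AC50 from standard Hill fits.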
(Quantitative high-throughput screening tests each substance at several concentrations.)

Assay [9] in a line: Cell Viability - Jurkat (AID 426;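 active = dose-dependent loss of cell ATP signal giving a full or clear fitted curve, ranked by lower potency value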; also: potency is read from the fitted curve at half-maximal effect). As to conditions: qHTS. The essentials: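 Jurkat (clone E6-1, human T-cell leukemia) cells, 5000/well in complete medium, were exposed to compound for 40 hr at 37 °C. Viability was read as intracellular ATP by CellTiter-Glo luminescence; AC50 came from Hill fits of concentration-response data.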
A short description of assay [10]: Cell Viability - Hek293 (AID 427;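 active = compounds whose dose-response curve shows a full or clear partial loss of cell viability, called from curve shape rather than a numeric limit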;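 also: potency is read from the fitted curve at half-maximal effect; cells exposed to compound for 40 hours at 37 °C before reading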). As to conditions: qHTS. The gist of the method: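 AC50 values derive from Hill-modelled concentration-response of ATP-based luminescence, normalized between DMSO-only and 100 uM tamoxifen controls. Cells were exposed in complete culture medium for 40 hr at 37 °C before detection.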
Assay [11] can be described thus: Cell Viability - HepG2 (AID 433).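 Also: potency is read from the fitted curve at half-maximal effect; potency for ATP loss meaning cytotoxicity.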 As to conditions: qHTS. The gist of the method: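 Cytotoxicity is scored as loss of intracellular ATP in HepG2 cells exposed to compounds for 40 h. Concentration-response curves, normalized to DMSO and 100 uM tamoxifen, give AC50 values.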
A short description of assay [12]: Cell Viability - SK-N-SH (AID 435).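 Also: potency is read from the fitted curve at half-maximal effect; compound exposure lasted 40 h at 37 °C.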 Particulars: SK-N-SH neuroblastoma cell viability qHTS. The essentials: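 Cells seeded at 1500 per well and incubated 5 hr at 37 °C. Compound added, then 40 hr at 37 °C. CellTiter-Glo added, 20 min at room temperature, luminescence read.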
Assay [13] in a line: Cell Viability - N2a (AID 540; active = well fitted curve in the direction sought with a large enough effect; an effect the other way counts as inactive or inconclusive;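 also: plate controls were DMSO alone for no effect and tamoxifen control for full effect; nearly all actives have a fitted effect of over 45% in size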). As to conditions: N2a mouse neuroblastoma cell viability; activity change, negative = cytotoxicity: at 92.2 µM (top of the series). The essentials:
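Mouse neuroblastoma N2a cells (1500/well) were preincubated 5 hr at 37 °C, then exposed to compounds for 40 hr at 37 °C in complete medium. Viability was read as intracellular ATP by CellTiter-Glo luminescence; AC50 from Hill fits.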

Assay [14] is described as follows: Cell Viability - NIH 3T3 (AID 541; active = well fitted curve in the direction sought with a large enough effect; an effect the other way counts as inactive or inconclusive;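 also: plate controls were DMSO alone for no effect and tamoxifen positive control for full effect; nearly all actives have a fitted effect of over 25% in size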). The gist of the method:
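NIH 3T3 mouse embryo fibroblasts (1000 cells/well) were plated in complete medium and treated with compound for 40 hr at 37 °C. Viability was read as intracellular ATP by CellTiter-Glo luminescence; AC50 values came from Hill-equation fits of concentration-response data.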

A short description of assay [15]: Cell Viability - HUV-EC-C (AID 542; active = well fitted curve in the direction sought with a large enough effect; an effect the other way counts as inactive or inconclusive; also: % is scaled to controls: 0 for no effect and ±100 for the full control effect; nearly all actives have a fitted effect of over 35% in size). The essentials:
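HUV-EC-C normal human vascular endothelial cells, 1000 cells/well, pre-incubated 5 hr at 37 °C, then exposed to compounds for 40 hr at 37 °C in complete medium. Viability measured as intracellular ATP by CellTiter-Glo luminescence; AC50 from Hill fits.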

Assay [16] in a line: Cell Viability - H-4-II-E (AID 543; active = well fitted curve in the direction sought with a large enough effect; an effect the other way counts as inactive or inconclusive; also: % is scaled to controls: 0 for no effect and ±100 for the full control effect; nearly all actives have a fitted effect of over 35% in size). The gist of the method: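 Rat hepatoma H-4-II-E cells (1500/well) were plated, incubated 5 hr at 37 °C, then exposed to compounds for 40 hr at 37 °C. Cellular ATP was read by CellTiter-Glo luminescence; AC50 came from Hill-equation fits of concentration-response data.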
A short description of assay [17]: Cell Viability - SH-SY5Y (AID 544; active = well fitted curve in the direction sought with a large enough effect; an effect the other way counts as inactive or inconclusive;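 also: 0% = DMSO alone and -100% = 100 µM tamoxifen; nearly all actives have a fitted effect of over 55% in size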). The gist of the method: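 Human neuroblastoma SH-SY5Y cells (1500/well) in complete medium were exposed to compounds for 40 hr at 37 °C; intracellular ATP was then quantified by CellTiter-Glo luminescence after 20 min at room temperature. AC50 came from Hill-equation concentration-response fits.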
Assay [18] can be described thus: Cell Viability - Renal Proximal Tubule (AID 545; active = well fitted curve in the direction sought with a large enough effect; an effect the other way counts as inactive or inconclusive;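 also: 0% = DMSO only and -100% = 100 µM tamoxifen; nearly all actives have a fitted effect of over 40% in size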). The gist of the method:
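Cytotoxicity is scored as a concentration-dependent drop in cellular ATP in primary rat renal proximal tubule cells exposed for 40 hr. AC50 derives from Hill modelling.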

Assay [19] in a line: Cell Viability - Mesenchymal (AID 546; active = well fitted curve in the direction sought with a large enough effect; an effect the other way counts as inactive or inconclusive;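 also: cells exposed to compound for 40 hours before reading; 0% = DMSO only and -100% = 100 µM tamoxifen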). The gist of the method: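 AC50 values reflect the drop in intracellular ATP in a human kidney mesenchymal line derived from normal glomeruli. Treatment lasts 40 hr at 37 °C in complete medium, and the signal comes from CellTiter-Glo luminescence.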
The nature of assay [20]: Cellular Toxicity (caspase-3) HepG2 (AID 654; active = well fitted curve in the direction sought with a large enough effect; an effect the other way counts as inactive or inconclusive;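 also: cells exposed to compound for 16 hours before reading; 0% = DMSO alone and 100% = caspase signal from 100 µM tamoxifen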). The essentials:
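HepG2 cells (1500/well) in complete medium were treated with compounds for 16 hr at 37 °C. Caspase-3/7 activity was then read as luminescence from peptide-aminoluciferin cleavage. AC50 came from Hill fits, normalized to DMSO and 100 uM tamoxifen.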

Chain of 3',5'-cyclic-AMP phosphodiesterase 4B (Homo sapiens) (Q07343 whole entry, looked up): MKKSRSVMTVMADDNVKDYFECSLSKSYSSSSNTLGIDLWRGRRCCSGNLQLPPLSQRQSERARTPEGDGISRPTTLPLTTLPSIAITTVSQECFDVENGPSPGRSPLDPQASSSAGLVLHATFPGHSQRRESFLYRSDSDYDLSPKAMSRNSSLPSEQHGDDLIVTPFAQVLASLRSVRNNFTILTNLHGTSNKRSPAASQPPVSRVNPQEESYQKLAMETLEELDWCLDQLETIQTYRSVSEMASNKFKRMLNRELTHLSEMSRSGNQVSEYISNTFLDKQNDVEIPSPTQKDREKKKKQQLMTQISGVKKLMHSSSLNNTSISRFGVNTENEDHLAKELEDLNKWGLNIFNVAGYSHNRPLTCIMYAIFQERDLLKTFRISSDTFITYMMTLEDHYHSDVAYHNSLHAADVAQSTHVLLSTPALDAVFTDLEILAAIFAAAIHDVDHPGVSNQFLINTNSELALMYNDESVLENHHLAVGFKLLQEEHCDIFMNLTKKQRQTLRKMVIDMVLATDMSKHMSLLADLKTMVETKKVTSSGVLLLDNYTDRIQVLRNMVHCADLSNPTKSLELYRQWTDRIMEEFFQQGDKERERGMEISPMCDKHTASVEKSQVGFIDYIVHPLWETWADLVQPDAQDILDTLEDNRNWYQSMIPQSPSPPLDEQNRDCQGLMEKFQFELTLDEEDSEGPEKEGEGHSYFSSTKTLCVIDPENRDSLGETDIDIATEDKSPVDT
Chain of Cytochrome P450 1A2 (Homo sapiens) (P05177 whole entry, looked up): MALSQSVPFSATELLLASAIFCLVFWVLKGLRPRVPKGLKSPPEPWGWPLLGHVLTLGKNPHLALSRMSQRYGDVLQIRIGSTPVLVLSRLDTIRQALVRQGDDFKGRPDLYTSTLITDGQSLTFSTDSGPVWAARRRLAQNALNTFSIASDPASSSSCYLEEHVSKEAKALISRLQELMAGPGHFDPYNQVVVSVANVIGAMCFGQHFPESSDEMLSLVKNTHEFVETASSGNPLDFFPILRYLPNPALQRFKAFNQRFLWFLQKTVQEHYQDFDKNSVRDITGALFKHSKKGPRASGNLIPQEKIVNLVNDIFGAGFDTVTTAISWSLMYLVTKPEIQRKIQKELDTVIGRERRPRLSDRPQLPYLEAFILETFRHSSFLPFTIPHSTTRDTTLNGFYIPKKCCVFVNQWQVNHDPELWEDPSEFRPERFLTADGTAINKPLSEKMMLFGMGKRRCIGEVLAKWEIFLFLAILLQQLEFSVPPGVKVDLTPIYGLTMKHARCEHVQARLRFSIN

With `CC(=O)NCCc1c[nH]c2ccccc12`, the Potency was 15.8 µM (active) in assay [1], > 46 µM (inactive) in [3] and > 46 µM (inactive) in assay [4]. The activity change, negative = inhibition in assay [2] (at 38 µM (top of the series)) was 5.76% (inactive). The Potency entry in [5] was “inactive”.

For the compound `CCCN1CCC[C@H](c2cccc(O)c2)C1`, the Potency result in assay [1] and in [5] was “inactive” throughout. In addition, the activity change, negative = inhibition in assay [2] (at 38 µM (top of the series)) is -6.4% (inactive) and -13.2% (inactive). Moreover, the activity, negative = inhibition in assay [6] (at 38 µM (top of the series)) was 0.0297% (inactive) and 5.34% (inactive). Moreover, the Potency in assay [3] and in assay [4] was > 46 µM (inactive) each time.

Turning to `O=C(O)CC[N+](=O)[O-]`, the Potency result in [1] and in assay [5] was “inactive” each time. For the same compound, the activity change, negative = inhibition in assay [2] (at 38 µM (top of the series)) was 10% (inactive). Moreover, the activity, negative = inhibition in assay [6] (at 38 µM (top of the series)) was 1.14% (inactive). In addition, the Potency in assay [3] and in assay [4] was > 46 µM (inactive) throughout.

Turning to `O=C1CCCN1CC#CCN1CCCC1`, the Potency result in [1] and in [5] was “inactive” throughout. Also, the activity, negative = inhibition in assay [6] (at 38 µM (top of the series)) was -7.65% (inactive). The Potency in assay [3] and in assay [4] was > 46 µM (inactive) in each case. Besides, in assay [7], the compound was classed as inactive.

With `COC(=O)[C@@H](N)CCCN=C(N)N[N+](=O)[O-]`, the Potency entry in assay [1] is “inactive”. Besides, the Potency in assay [3] and in [4] was > 46 µM (inactive) in each case.

In the case of `CCCCc1ccc(C(=O)O)nc1`, the Potency is 31.6 µM (active) and inactive in assay [1]; > 46 µM (inactive) and > 20.6 µM (inactive) in [3]; > 46 µM (inactive) and > 20.6 µM (inactive) in [4]. In addition, the activity change, negative = inhibition is -0.081% (inactive) in assay [2] (at 17.2 µM (top of the series)) and 6.08% (inactive) in assay [2] (at 38 µM (top of the series)). Moreover, the activity, negative = inhibition in assay [6] (at 17.2 µM (top of the series)) is 6.81% (inactive); in assay [6] (at 38 µM (top of the series)), 9.55% (inactive). Besides, the Potency result in assay [5] was “inactive”.

For the compound `Cn1cnc(CCN)c1`, the Potency entry in [1] and in [5] was “inactive” each time. Moreover, the activity change, negative = inhibition in assay [2] (at 38 µM (top of the series)) is 6.43% (inactive). Also, the activity, negative = inhibition in [6] (at 38 µM (top of the series)) was 0.0099% (inactive). Moreover, the Potency in assay [3] and in assay [4] was > 46 µM (inactive) in each case.

Turning to `CN(C)NC(=O)CCC(=O)O`, the Potency in [8], in assay [9], in assay [10], in [11] and in assay [12] was > 92 µM (inactive) in each case. Also, the activity change, negative = cytotoxicity in assay [13] is -4.24% (inactive). The Potency result in assay [14], in assay [15], in assay [16], in assay [17], in assay [18] and in assay [19] was “inactive” throughout. Further, the result in assay [20] was inactive.

Consider `Cc1nc(-c2ccc(-c3ccc(C(=O)N4CCc5cc6c(cc54)C4(CCN(C)CC4)CO6)cc3)c(C)c2)no1`, for which the Potency result is “inactive and 39.8 µM (active)” in assay [1]; > 46 µM (inactive) in assay [3]; > 46 µM (inactive) in assay [4].

On to `CC(=O)OCC1=C(C(=O)O)N2C(=O)[C@@H](N)[C@@H]2SC1`, for which the Potency result in [1] and in assay [5] was “inactive” throughout. The activity change, negative = inhibition in [2] (at 17.2 µM (top of the series)) was -6.12% (inactive). Also, in [6] (at 17.2 µM (top of the series)), the activity, negative = inhibition was -1.03% (inactive). The Potency in [3] and in [4] was > 20.6 µM (inactive) throughout.
